PubChem BioAssay (Tox21)
Inconclusive results are not listed. The source made the active and inactive calls. Unless noted, calls come from the whole dose curve; as a rule, active = well fitted curve in the direction sought with a large enough effect in the repeat runs; inconclusive = weak or mixed curves; inactive = no such curve, though single readings can be large; an effect the other way counts as inactive or inconclusive.

Tests used:
[1] = qHTS assay to identify small molecule antagonists of the peroxisome proliferator-activated receptor delta (PPARd) signaling pathway - cell viability counter screen (AID 743213); note: % is set by controls: 0 for no effect and ±100 for the full control effect; nearly all actives have a fitted effect of over 50% in size
Method in brief: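 HEK293H PPARd UAS-bla cells, 5 h pre-incubation, compound + L165041 300 nM final, 17 h 37 C; B/G FRET substrate 2 h RT; then CellTiter-Glo 30 min RT, luminescence.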

[2] = qHTS assay to identify small molecule agonists of the farnesoid-X-receptor (FXR) signaling pathway - cell viability counter screen (AID 743218); note: % is set by controls: 0 for no effect and ±100 for the full control effect; nearly all actives have a fitted effect of over 45% in size
Method in brief: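 Luminescence from CellTiter-Glo, read after 30 min at RT, reports viability of GeneBLAzer FXR-UAS-bla HEK 293T cells treated 16 h with compounds in the wells used for the beta-lactamase reporter.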

[3] = qHTS assay to identify small molecule antagonists of the farnesoid-X-receptor (FXR) signaling pathway - cell viability counter screen (AID 743221; active = well fitted cell-killing curve with a large enough effect in the repeat runs, not every such curve was filed as active; note: % is set by controls: 0 for no effect and ±100 for the full control effect; nearly all actives have a fitted effect of over 50% in size)
Method in brief: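 Here viability was scored by luminescence after CellTiter-Glo addition to wells already read for beta-lactamase. Prior treatment: compound plus CDCA (50 uM final), 16 h, 37 C, HEK 293T FXR-bla cells.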

[4] = qHTS assay to identify small molecule agonists of the vitamin D receptor (VDR) signaling pathway - cell viability counter screen (AID 743224); note: series mostly up to about 63 µM; % is set by controls: 0 for no effect and ±100 for the full control effect; nearly all actives have a fitted effect of over 50% in size
Method in brief: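 Cytotoxicity counter screen: VDR-bla cells, 16 h compound exposure at 37C, 5% CO2; CellTiter-Glo luminescence, 30 min RT, same wells as bla read.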

[5] = qHTS assay to identify small molecule antagonists of the vitamin D receptor (VDR) signaling pathway - cell viability counter screen (AID 743225); note: % is set by controls: 0 for no effect and ±100 for the full control effect; nearly all actives have a fitted effect of over 50% in size
Method in brief: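 Compounds were pinned onto VDR-bla HEK 293T cells together with 1-alpha,25-dihydroxyvitamin D3 at 3 nM final. After 16 h at 37C and 5% CO2 plus the reporter readout, cell viability was measured by CellTiter-Glo luminescence (30 min, room temperature).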

[6] = qHTS assay to identify small molecule agonists of the NFkB signaling pathway (AID 1159509; active = well fitted curve in the direction sought with a large enough effect in the signal ratio in the repeat runs, not every such curve was filed as active; the % refers to the signal ratio; note: series mostly up to about 61 µM; % is set by controls: 0 for no effect and ±100 for the full control effect)
Method in brief: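 Pathway activation was measured in ME-180 cells stably expressing beta-lactamase under NF-kB response element control. Substrate cleavage was read as the 460/530 nm emission shift after 5 hr compound incubation.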

[7] = qHTS assay to identify small molecule agonists of the NFkB signaling pathway - cell viability counter screen (AID 1159515; calls by dose curve; note: series mostly up to about 61 µM; % is set by controls: 0 for no effect and ±100 for the full control effect; nearly all actives have a fitted effect of over 55% in size)
Method in brief: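 ME-180 NFkB-bla cells, 2,000/well; overnight attach; compound 5 hr, 37 C/5% CO2; LiveBLAzer substrate 1.5 hr RT; then CellTiter-Glo in same wells, 30 min RT, luminescence read.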

[8] = qHTS assay to identify small molecule agonists of the endoplasmic reticulum stress response signaling pathway (AID 1159516; active = well fitted activation curve with a large enough effect in the signal ratio in the repeat runs, not every such curve was filed as active; the % refers to the signal ratio; note: % is set by controls: 0 for no effect and ±100 for the full control effect)
Method in brief: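 HeLa ESRE-bla reporter line; cpd 5 h, 37 C/5% CO2; LiveBLAzer B/G FRET substrate 2 h RT; ex 405, em 460/530 nm.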

[9] = qHTS assay to identify small molecule agonists of the endoplasmic reticulum stress response signaling pathway - cell viability counter screen (AID 1159517; calls by dose curve)
Method in brief: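 In parallel with the ESRE reporter read, cytotoxicity was scored by CellTiter-Glo luminescence (30 min, room temperature) on HeLa ESRE-bla cells dosed for 5 hr.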

[10] = qHTS assay to identify small molecule antagonists of the retinoid-related orphan receptor gamma (ROR-gamma) signaling pathway - cell viability counter screen (AID 1159520)
Method in brief: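 Tet-on ROR gamma CHO cells were given compounds for 2 hr, then doxycycline hyclate at 1 uM final, and incubated 16 hr at 37 C. Viability was measured as ATP content by CellTiter-Glo luminescence.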

[11] = target: Nuclear receptor ROR-gamma (Homo sapiens) (UniProt P51449); experiment: qHTS assay to identify small molecule antagonists of the retinoid-related orphan receptor gamma (ROR-gamma) signaling pathway (AID 1159521; note: nearly all actives have a fitted effect of over 50% in size; note: potency is the fitted concentration of half-maximal effect)
Method in brief: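 Test compounds were applied to Tet-on RORγ CHO cells 2 h ahead of doxycycline hyclate (1 uM final). Luciferase reporter activity was quantified by luminescence after 16 h at 37 C and 5% CO2.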

[12] = qHTS assay to identify small molecule agonists of the AP-1 signaling pathway - cell viability counter screen (AID 1159525; calls by dose curve; note: nearly all actives have a fitted effect of over 55% in size)
Method in brief: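 Same-well cytotoxicity counter screen of the Tox21 10K library in ME-180 cells. The readout is ATP-dependent luminescence after 5 h compound treatment. Data are normalised to DMSO and tetra n-octyl ammonium bromide controls.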

[13] = qHTS assay to identify small molecule agonists of the AP-1 signaling pathway (AID 1159526; calls by dose curve; note: potency is the fitted concentration of half-maximal effect)
[14] = target: Peroxisome proliferator-activated receptor delta (Homo sapiens) (UniProt Q03181); experiment: qHTS assay to identify small molecule agonists of the peroxisome proliferator-activated receptor delta (PPARd) signaling pathway (AID 743212; calls by dose curve; note: % is set by controls: 0 for no effect and ±100 for the full control effect)
Method in brief: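 Tox21 library screened in GeneBLAzer PPARd UAS-bla HEK293H cells. After compound treatment at 37 C, a FRET-based beta-lactamase substrate was applied for 2 h and fluorescence recorded.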

[15] = target: Vitamin D3 receptor (Homo sapiens) (UniProt P11473); experiment: qHTS assay to identify small molecule agonists of the vitamin D receptor (VDR) signaling pathway (AID 743222; calls by dose curve; note: % is set by controls: 0 for no effect and ±100 for the full control effect)
Method in brief: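 Beta-lactamase reporter readout (LiveBLAzer B/G FRET, 2 h RT) in VDR-bla cells after 16 h compound treatment at 37C, 5% CO2; cells pre-incubated 4 h before pin transfer of DMSO solutions.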

[16] = target: Vitamin D3 receptor (Homo sapiens) (UniProt P11473); experiment: qHTS assay to identify small molecule antagonists of the vitamin D receptor (VDR) signaling pathway (AID 743223; active = well fitted inhibition curve with a large enough effect in the signal ratio in the repeat runs, not every such curve was filed as active; the % refers to the signal ratio; note: % is set by controls: 0 for no effect and ±100 for the full control effect)
Method in brief: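 Inhibition of agonist-driven VDR signalling is scored in VDR-bla cells: 3 nM final 1alpha,25-dihydroxyvitamin D3 plus compound, 16 h at 37C, then beta-lactamase detection by FRET substrate fluorescence after 2 h.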

[17] = qHTS assay to identify small molecule agonists of the peroxisome proliferator-activated receptor delta (PPARd) signaling pathway - cell viability counter screen (AID 743211); note: % is set by controls: 0 for no effect and ±100 for the full control effect; nearly all actives have a fitted effect of over 55% in size
Method in brief: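 In the same wells used for beta-lactamase reporter measurement, cytotoxicity is scored by CellTiter-Glo. HEK293H PPARd-bla cells receive compound for 17 h at 37C following a 5 h settling period.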

[18] = target: Bile acid receptor (Homo sapiens) (UniProt Q96RI1); experiment: qHTS assay to identify small molecule antagonists of the farnesoid-X-receptor (FXR) signaling pathway (AID 743217; active = well fitted inhibition curve with a large enough effect in the signal ratio in the repeat runs, not every such curve was filed as active; the % refers to the signal ratio; note: % is set by controls: 0 for no effect and ±100 for the full control effect)
Method in brief: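 Read-out: beta-lactamase FRET fluorescence (LiveBLAzer B/G substrate, 2 h, room temperature) in GeneBLAzer FXR-UAS-bla HEK 293T cells. Compounds were co-dosed with 50 uM chenodeoxycholic acid (final) and incubated 16 h at 37 °C.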

[19] = target: Bile acid receptor (Homo sapiens) (UniProt Q96RI1); experiment: qHTS assay to identify small molecule agonists of the farnesoid-X-receptor (FXR) signaling pathway (AID 743220; active = well fitted activation curve with a large enough effect in the signal ratio in the repeat runs, not every such curve was filed as active; the % refers to the signal ratio; note: % is set by controls: 0 for no effect and ±100 for the full control effect)
Method in brief: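 FXR-UAS-bla HEK 293T cells carrying a UAS-driven beta-lactamase reporter were plated for 5 h at 37C/5% CO2, then exposed to DMSO-dissolved Tox21 10K compounds for 16 h at 37C. A LiveBLAzer B/G FRET substrate was loaded for 2 h at room temperature before fluorescence reading.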

[20] = target: Peroxisome proliferator-activated receptor delta (Homo sapiens) (UniProt Q03181); experiment: qHTS assay to identify small molecule antagonists of the peroxisome proliferator-activated receptor delta (PPARd) signaling pathway (AID 743215; active = well fitted inhibition curve with a large enough effect in the signal ratio in the repeat runs, not every such curve was filed as active; the % refers to the signal ratio)
Method in brief: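 HEK293H GeneBLAzer PPARd UAS-bla reporter cells; cpd + L165041 300 nM final, 17 h 37 C; LiveBLAzer B/G FRET substrate 2 h RT; fluorescence intensity read-out. Antagonist mode.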

Chain of Bile acid receptor (Homo sapiens) (Q96RI1 whole entry, looked up): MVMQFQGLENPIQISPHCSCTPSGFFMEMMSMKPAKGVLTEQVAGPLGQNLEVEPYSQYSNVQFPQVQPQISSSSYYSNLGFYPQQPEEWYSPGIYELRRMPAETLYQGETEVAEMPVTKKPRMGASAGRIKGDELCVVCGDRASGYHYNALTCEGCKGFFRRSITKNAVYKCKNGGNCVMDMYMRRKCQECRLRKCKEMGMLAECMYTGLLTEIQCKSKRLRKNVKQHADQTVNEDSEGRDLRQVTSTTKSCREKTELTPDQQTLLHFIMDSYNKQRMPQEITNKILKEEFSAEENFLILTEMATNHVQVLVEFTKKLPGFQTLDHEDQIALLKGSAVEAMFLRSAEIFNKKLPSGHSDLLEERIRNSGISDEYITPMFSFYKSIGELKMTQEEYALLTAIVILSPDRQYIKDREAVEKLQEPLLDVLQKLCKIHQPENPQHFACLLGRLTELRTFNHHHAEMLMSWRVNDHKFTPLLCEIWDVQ
Chain of Vitamin D3 receptor (Homo sapiens) (P11473 whole entry, looked up): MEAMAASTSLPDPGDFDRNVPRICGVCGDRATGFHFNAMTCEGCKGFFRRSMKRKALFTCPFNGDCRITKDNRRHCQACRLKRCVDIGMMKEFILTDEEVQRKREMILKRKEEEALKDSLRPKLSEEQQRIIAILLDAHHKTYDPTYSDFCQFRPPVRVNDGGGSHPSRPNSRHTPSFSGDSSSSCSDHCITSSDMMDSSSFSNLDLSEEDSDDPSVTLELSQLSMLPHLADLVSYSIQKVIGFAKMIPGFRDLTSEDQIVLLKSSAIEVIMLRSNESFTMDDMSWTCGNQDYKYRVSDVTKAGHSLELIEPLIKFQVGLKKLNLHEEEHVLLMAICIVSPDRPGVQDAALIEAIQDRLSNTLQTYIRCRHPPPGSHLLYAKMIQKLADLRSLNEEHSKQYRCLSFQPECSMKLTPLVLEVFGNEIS
Chain of Peroxisome proliferator-activated receptor delta (Homo sapiens) (Q03181 whole entry, looked up): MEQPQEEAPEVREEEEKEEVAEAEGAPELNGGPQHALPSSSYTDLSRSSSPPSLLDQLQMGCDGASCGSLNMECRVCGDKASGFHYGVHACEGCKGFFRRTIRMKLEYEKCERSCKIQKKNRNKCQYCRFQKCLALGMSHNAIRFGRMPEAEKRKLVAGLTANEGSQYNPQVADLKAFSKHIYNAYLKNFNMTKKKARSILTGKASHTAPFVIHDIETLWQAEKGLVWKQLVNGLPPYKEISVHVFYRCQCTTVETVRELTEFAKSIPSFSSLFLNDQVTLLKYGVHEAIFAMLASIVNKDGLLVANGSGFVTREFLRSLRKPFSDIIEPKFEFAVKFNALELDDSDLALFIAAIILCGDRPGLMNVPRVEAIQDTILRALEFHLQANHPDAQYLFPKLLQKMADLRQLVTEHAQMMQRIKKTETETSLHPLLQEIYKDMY

CC(C)=CCC/C(C)=C/C(=O)O
inactive: Potency [1] | outcome [2] | Potency [3] | outcome [4] | outcome [5] | outcome [6] | outcome [7] | outcome [8] | outcome [9] | Potency [10] | Potency [11] | outcome [12] | Potency [13]

CCN1CCN(c2cc3c(cc2F)c(=O)c(C(=O)O)cn3C2CC2)CC1
inactive: outcome [14] | Potency [1] | Potency [3] | outcome [15] | outcome [16] | outcome [4] | outcome [5] | outcome [6] | outcome [7] | outcome [8] | outcome [9] | Potency [10] | Potency [11] | outcome [12] | Potency [13]

O=C(O)CCNC(=O)c1ccc(N=Nc2ccc(O)c(C(=O)O)c2)cc1
inactive: Potency [17] | outcome [14] | Potency [1] | outcome [18] | outcome [2] | outcome [19] | Potency [3] | outcome [5] | outcome [6] | outcome [7] | outcome [8] | outcome [9] | Potency [10] | Potency [11] | Potency [13]

CCCCC=O
inactive: Potency [17] | Potency [1] | outcome [2] | outcome [19] | Potency [3] | outcome [15] | outcome [16] | outcome [4] | outcome [5] | outcome [6] | outcome [7] | outcome [8] | outcome [9] | Potency [10] | Potency [11] | Potency [13]

CCCCCCC(CCCCCCCCCCC(=O)OCC(COC(C)=O)OC(C)=O)OC(C)=O (centres undefined)
inactive: Potency [1] | outcome [20] | outcome [19] | Potency [3] | outcome [15] | outcome [16] | outcome [4] | outcome [5] | outcome [6] | outcome [7] | outcome [8] | outcome [9] | Potency [10] | Potency [11] | outcome [12] | Potency [13]

N#CCc1ccccc1[N+](=O)[O-]
inactive: Potency [17] | outcome [14] | Potency [1] | outcome [18] | outcome [2] | outcome [19] | Potency [3] | outcome [15] | outcome [16] | outcome [4] | outcome [5] | outcome [6] | outcome [7] | outcome [8] | outcome [9] | Potency [10] | Potency [11] | Potency [13]

NCC[C@H](O)C(=O)N[C@@H]1C[C@H](N)[C@@H](O[C@H]2O[C@H](CN)[C@@H](O)[C@H](O)[C@H]2O)[C@H](O)[C@H]1O[C@H]1O[C@H](CO)[C@@H](O)[C@H](N)[C@H]1O
inactive: activity change, negative = cytotoxicity [17] 6.61% [at 0.55 µM] | activation [14] 0% [at 0.55 µM] | viability change, negative = cytotoxic [1] -2.06% [at 0.575 µM] | ratio activity, negative = inhibition [20] 4.4% [at 0.575 µM] | activity change, negative = cytotoxicity [3] 9.05% [at 0.55 µM] | activity change, negative = cytotoxicity [4] 7.01% [at 0.55 µM] | viability change, negative = cytotoxic [5] 0.0036% [at 0.628 µM] | activation [6] 0.167% [at 0.628 µM] | activity, negative = cytotoxic [7] 8.7% [at 0.628 µM] | activation [8] -0.818% [at 0.628 µM] | activity change, negative = cytotoxicity [9] 6.85% [at 0.628 µM] | activity, negative = cytotoxicity [10] 3.36% [at 0.349 µM] | activity change, negative = inhibition [11] 19% [at 0.35 µM] | activation [13] 12.3% [at 0.29 µM]

CCCCCN(CCCCC)C(=O)C(CCC(=O)O)NC(=O)c1ccc(Cl)c(Cl)c1 (centres undefined)
inactive: Potency [1] | outcome [2] | Potency [3] | outcome [4] | outcome [6] | outcome [7] | outcome [8] | outcome [9] | Potency [10] | Potency [11] | outcome [12] | Potency [13]

Nc1[nH]c(=O)ncc1F
inactive: Potency [17] | Potency [1] | outcome [20] | outcome [18] | outcome [2] | outcome [19] | Potency [3] | outcome [15] | outcome [16] | outcome [4] | outcome [5] | outcome [6] | outcome [7] | outcome [8] | outcome [9] | Potency [10] | Potency [11] | Potency [13]

COc1ccc2cc(C=O)ccc2c1
inactive: Potency [17] | outcome [14] | Potency [1] | outcome [2] | Potency [3] | outcome [15] | outcome [16] | outcome [4] | outcome [5] | outcome [6] | outcome [7] | outcome [8] | outcome [9] | Potency [10] | Potency [11] | Potency [13]

CN(C)C(=O)Nc1ccccc1
inactive: Potency [17] | outcome [14] | Potency [1] | outcome [2] | Potency [3] | outcome [15] | outcome [16] | outcome [4] | outcome [6] | outcome [7] | outcome [8] | outcome [9] | Potency [10] | Potency [11] | Potency [13]

Nc1cc(N)cc(C(=O)O)c1
inactive: Potency [17] | outcome [14] | Potency [1] | outcome [20] | outcome [18] | outcome [19] | Potency [3] | outcome [15] | outcome [16] | outcome [4] | outcome [5] | outcome [6] | outcome [7] | outcome [8] | outcome [9] | Potency [10] | Potency [11] | Potency [13]

CCOC(=O)Nc1ccc2c(c1)N(C(=O)CCN1CCOCC1)c1ccccc1S2
inactive: Potency [17] | outcome [14] | Potency [1] | outcome [20] | outcome [2] | outcome [15] | outcome [4] | outcome [5] | outcome [6] | outcome [7] | outcome [8] | outcome [9] | Potency [10] | Potency [11] | Potency [13]

Cc1onc(-c2ccccc2)c1-c1ccc(S(N)(=O)=O)cc1
inactive: outcome [14] | Potency [1] | outcome [20] | outcome [2] | Potency [3] | outcome [15] | outcome [16] | outcome [5] | outcome [6] | outcome [7] | outcome [8] | outcome [9] | Potency [10] | Potency [11] | Potency [13]

NCCN1CCNC1=O
inactive: Potency [17] | outcome [14] | outcome [20] | Potency [3] | outcome [15] | outcome [16] | outcome [4] | outcome [6] | outcome [7] | outcome [8] | outcome [9] | Potency [10] | Potency [11] | Potency [13]

c1cc(CN2CCCCC2)cc(OCCCNc2nc3ccccc3s2)c1
inactive: outcome [20] | outcome [2] | Potency [3] | outcome [15] | outcome [4] | outcome [6] | outcome [7] | outcome [8] | outcome [9] | Potency [10] | outcome [12]
active: Potency [11] 26.6 µM | Potency [13] 26.8 µM

C1CCCCCCCCCCC1
inactive: outcome [14] | Potency [1] | outcome [20] | outcome [2] | Potency [3] | outcome [15] | outcome [16] | outcome [4] | outcome [5] | outcome [6] | outcome [7] | outcome [8] | outcome [9] | activity, negative = cytotoxicity [10] 0.201% [at 19 µM] | activity change, negative = inhibition [11] -5.57% [at 19 µM] | activation [13] -0.287% [at 15.8 µM]
